# Screens from PubChem BioAssay.
# MOR-DOR ag: agonists of human mu-delta opioid receptor heterodimerization | cells, OPRM1-OPRD1 heterodimerization, luminescence | activation, % at 9.3 µM | 0.3% of 340,000 active | AID 504326; in the data active = activation above about 18%
# A1 inh: inhibitors of the anti-apoptotic protein A1, read as caspase activation | MEF A1-2A-BIM cells, Caspase-Glo 3/7 luminescence, 3 h; percent of clofoctol response, vehicle zero | caspase activation, % (no concentration beside the values) | 0.066% of 330,000 active | AID 2462;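 active = over half of replicate activation scores above 10%, or exactly half above 10 with the replicate mean above 10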
# HTR5A ag ctr: counter-screen for OPRM1-OPRD1 agonists: human HTR5A agonism. HTR5A agonist assay, luminescence, cell-based. AID 504692. 0.61% of 340,000 active. activation, % at 9.3 µM; in the data active = activation mostly above about 9.5%, no sharp cut-off; inactive = mostly below about 7.6%
# Target sequence (P47898 whole entry, looked up): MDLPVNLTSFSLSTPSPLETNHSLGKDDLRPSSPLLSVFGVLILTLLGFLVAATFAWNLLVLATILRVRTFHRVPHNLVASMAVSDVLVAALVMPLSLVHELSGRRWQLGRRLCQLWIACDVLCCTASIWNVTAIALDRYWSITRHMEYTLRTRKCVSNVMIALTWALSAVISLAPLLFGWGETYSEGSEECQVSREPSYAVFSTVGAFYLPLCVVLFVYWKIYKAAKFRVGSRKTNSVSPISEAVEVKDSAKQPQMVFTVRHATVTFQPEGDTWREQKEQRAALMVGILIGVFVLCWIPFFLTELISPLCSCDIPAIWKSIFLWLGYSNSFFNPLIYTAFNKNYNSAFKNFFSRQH
# MOR-DOR inv ag: inverse agonist of human OPRM1-OPRD1 heterodimerization; P35372+P41143; cell-based MOR-DOR heterodimer luminescence, inverse agonism; inhibition, % at 9.3 µM; 0.21% of 340,000 active; in the data active = inhibition above about 22%, passing the limit was not always enough
# HTR5A inv ctr: inverse agonist of human HTR5A in OPRM1-OPRD1 counter-screen | 0.083% of 340,000 active | inhibition, % at 9.3 µM | HTR5A cell line, luminescence, inverse agonism | AID 504634; in the data active = inhibition mostly above about 23%, no sharp cut-off; inactive = mostly below about 18%
# Hits are given with their value; n = inactive; x = no result given. Most compounds without a hit are left out; they make up all but 1.1% or so of the library.
SMILES,MOR-DOR ag,A1 inh,HTR5A ag ctr,MOR-DOR inv ag,HTR5A inv ctr
O=C(CNc1cccc(S(=O)(=O)N2CCCC2)c1)Nc1cccc(F)c1,n,n,n,n,n
COCc1ccc(CN2CCCC(C(=O)Nc3ccccc3-c3ccc(OC)cc3)C2)o1 (centres undefined),n,n,n,n,n
COC(=O)c1ccc(NC(=O)COc2ccc(C3C(C#N)=C(N)Oc4c3ccc3ccccc43)cc2OC)cc1 (centres undefined),n,n,14,n,n
O=C(/C=C/c1ccc(Br)cc1)NC1CCCCCC1,n,n,14,n,n
Cc1cc(Nc2nc3ccccc3nc2Cl)n(-c2ccc([N+](=O)[O-])cc2)n1,n,n,n,n,37.9
Cc1cccc(C(=O)O/N=C2\CCCc3ccccc32)c1,n,n,13,n,n
CCOC(=O)C1=C(O)/C(=C/c2ccc(-c3ccccc3C(=O)O)o2)SC1=Nc1ccc(OC)cc1,n,x,n,n,n
CC(C)NC(=O)c1ccc(-n2nc(C(F)(F)F)c3c2CCCC3)cc1,n,n,13,n,n
COc1ccc(-n2c(C)cc(/C=C/c3nc(O)c([N+](=O)[O-])c(=O)[nH]3)c2C)cc1,x,n,x,x,x
Cc1ccc(-n2c(CNc3ccc(F)cc3)nnc2SCC(=O)NCc2ccco2)cc1,n,n,n,n,n
COc1cc(C#Cc2c(-c3cncn3C)n(C)c3ccc(-c4cnc(OC)nc4)cc23)cc(OC)c1,n,n,12,n,n
CC(C)(C)c1cc(C(c2cccnc2)N2CCN(CCO)CC2)cc(C(C)(C)C)c1O (centres undefined),n,25,n,n,n
Cc1ccc(NC(=O)CN2CCN(c3ccccn3)CC2)cc1S(=O)(=O)N(C)C,n,n,9.4,n,n
Cn1c(=O)[nH]c(=O)c2[nH]c(CO)nc21,n,x,n,n,n
O=C(O)c1cccc(N2C(=O)C3CC=C(Cl)CC3C2=O)c1 (centres undefined),n,n,11.0,n,n
CC(C)(C)OC(=O)N1CCC(C(=O)NCC2CCCO2)CC1 (centres undefined),n,n,n,n,n
Nc1nnc(SCC(=O)Nc2cc(S(=O)(=O)N3CCOCC3)ccc2N2CCCC2)s1,n,n,n,n,n
CC1CCN(S(=O)(=O)c2ccc(NC(=O)c3ccncc3)cc2)CC1,n,n,n,n,n
Cc1ccc(CCNC(=O)c2cc(-c3ccncc3)nc3ccc(S(=O)(=O)N4CCOCC4)cc23)cc1,n,6.4,n,n,n
CCc1ccc(NC(=O)c2nc(S(=O)(=O)Cc3ccccc3)ncc2Cl)cc1,n,11,n,n,n
CCC(=O)N1CCc2cc(S(=O)(=O)N3CCCCCC3)ccc21,n,n,13,n,n
Cc1ccc(N2CCN(CC(O)COC3CCCCC3)CC2)cc1 (centres undefined),n,n,10,n,n
CC(C)CN1C(=O)c2ccc(C(=O)NCc3ccccn3)cc2C1=O,n,n,9.6,n,n
CC1OC(CC(=O)O)CC2=C1C(=O)c1c(O)cccc1C2=O (centres undefined),29.8,x,n,n,n
NS(=O)(=O)c1ccc(NC(=O)COC(=O)CN2C(=O)C3CC=CCC3C2=O)cc1 (centres undefined),n,n,n,n,n
SMILES,MOR-DOR ag,A1 inh,HTR5A ag ctr,MOR-DOR inv ag,HTR5A inv ctr
COC(=O)CNC(=O)Cn1c(=O)n(Cc2ccc(F)cc2)c(=O)c2sccc21,n,n,11,n,n
COc1cc(C(=O)N2C[C@@H]3CCC[C@H]2C3)ccc1OC1CCN(C(C)=O)CC1,n,n,n,n,n
CSc1nc(N)nc(SCC(=O)C23CC4CC(CC(C4)C2)C3)c1C#N,n,n,12,n,n
CCC(CN(C)C)Oc1cc(NCc2ccccc2)c2ncn(C(C)C)c2c1 (centres undefined),24,x,21,n,n
CON1C(=O)CN(C(C)=O)C1c1ccc(Cl)cc1Cl (centres undefined),n,x,n,n,n
CC(C)(C)OC(=O)N1CCC(C(=O)Nc2cccc(C(=O)N3CCCC3)c2)CC1,n,x,n,n,n
COc1ccc(CNC(=O)COC(=O)c2ccco2)cc1,n,n,n,n,n
Nc1cc(S(=O)(=O)C(F)(F)F)ccc1C(=O)O,n,n,12,n,n
CCn1nc(NC(=O)C(C)C)c2cc3cccc(C)c3nc21,n,n,10.6,n,n
CCOc1ccccc1NC(=S)N1C2CCC1CC(NC(=O)NC13CC4CC(CC(C4)C1)C3)C2 (centres undefined),n,n,n,n,n
